According to the supplement of paper PMC6555819:

What follows are sequences tested on VDR:RXRa (NR concentration 270 nM, RXRa partner concentration 90 nM) (assay: PBM binding z-score (relative to random genomic background probes); higher = stronger binding; sequences stand for … in GC…GCGATTGACAGCGTAGAATGAAGG).
Procedure: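 Protein-binding microarray (Agilent 4x180K custom design, double-stranded 60-nt probes: 5' GC cap, 34-nt variable region, 24-nt constant primer region; full probe sequence given). Purified or IVT nuclear receptor:RXRα heterodimers (3:1 NR:RXRα, mostly 270:90 nM) or homodimers were incubated for 1 h in PBS with 2% milk and no ligand, then detected with Alexa488 antibodies. Fluorescence from o1-orientation probes (~5 replicates averaged) was converted to z-scores against 500 random hg19 background probes. Variable regions are seed direct-repeat (DR0–DR5) sites, all their single-nucleotide variants and half-site ablations.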

| Sequence | PBM binding z-score |
| --- | --- |
| AGTCAAAGTTCAACTAGGTAACGTAAGATATGCT | 4.61 |
| TAGCCTAAGTCAGATCGGGCCAGTATACGCTATA | -0.662 |
| GATATTAGTTGAAAGGGCAACCGAATGATTCTCG | 0.661 |
| ACAGAGAGGTGAGTGAAGGTAACTCAGCTGGACG | 0.13 |
| GGGACTGGGGCAAAGCAGGTTACCATAAGGTTGG | 0.732 |
| ACTATTAGTTGACTTAGGGCAACCGCTACGACGC | 0.319 |
| TCTGCTAGGTCAGTTGGTCTGCTAACGAGCTGCC | 0.0911 |
| TCAATGAGGTTATAAGATCAGGGAACGTTGCAAA | 1.22 |
| ATCGAACGGTCGAAGGTGAGTATACCCACCCGAA | -0.202 |
| TAGCCTAGGTCACTCAGGGGCCAGTATAGAAAGC | 2.42 |
| AGAACGAGGGCACGCTGAGTTGATAACAGAGTAG | 2.06 |
| CGTCCAAGGGCAAGGTCAGTGAAAGAGACTCGAA | 1.59 |
| TCGAGTAGGTTAGGGGCAATCAGAATGGCGTCGA | 0.363 |
| AATACAGGGGCACTAGGCCAGAGTAGGTACGAAT | 0.171 |
| GGAACTAGGGCAAGTTGATAGCAGAGTTTGATGG | -0.183 |
| CATATAGGGTCAGCTAGGCCAGAGTAGGGACGGC | 3.7 |
| TCATATAGGTAAAGGAGAAAGTCGAACGATATGA | 0.392 |
| TAGCCTAGGTCAGATCGGCCCAGTATACGCTATA | 0.134 |
| CCGAGTACGTTATGGGGCATTCAGGCAACGGTGA | 0.216 |
| ATATGGAGGTTACATCCGGGTCATTCAGGCTATG | 5.05 |

| Sequence | PBM binding z-score |
| --- | --- |
| TCTAGTTGGTCAAAGGTCACACAATCGAAATGCG | 5.52 |
| ACAGACACGTGATGAAGGTAACTCAGGCTATCAT | 0.0575 |
| CGTCCAAGGTCAGAGAGGTCAGTGCATGCCGAGT | 7.42 |
| TCTTGTAGATCAAAGGTTAAGAATGCCGAAGCCT | 1.7 |
| TAGCCTAGGTCATTGGGCCAGTAAAGTACGCATC | 2.08 |
| TCTAGTTGGTCAAAGGTCACACTCTCGAAATGCG | 5 |
| AGAATGCGGTTACCAAAGATCAGGGAAACGCTTG | -0.612 |
| TCTAGTTGGTCTCGGAGGTCACACACGACGGGTA | 3.75 |
| TTACCAAGGTGAAAGGTCCTTGATGCACGCCTTG | 0.75 |
| AACGAAAGGTCGTGAGGTGAGTATACAGAAAGGC | 3.68 |
| GCTGCTAGGTCAGGTTGGTGAGCTAACGGGTACG | 0.141 |
| CCGACTGGGGCAAGGTTACCATTACGCACAGCCA | 0.00135 |
| TCAGACAGGTGTAGGTAACTCAGGTACGCAGTCG | 0.89 |
| TCATGTAGGTAAACAGGTGAAAGTCCGTAAGTTA | 0.613 |
| CCTATTAGTTGACCATAAGGGCAAGCGAAGCTCG | 0.92 |
| CAAACTAGATCAAAGGTCAAAGTCGAGCCAACCA | 4.93 |
| ATCTCTAGGTAACAAGTTCATTGAAAGAGAGGAC | 3.84 |
| CCTATTAGTAGACCATAAGGGCAACCGAAGCTCG | 0.553 |
| TAGCCTAGGTCATTCAGCGGCCAGTATAGAAAGC | 2.62 |
| ACTAGCAGGCCAAGGGTCACTCATGATTAGTCCG | 2.64 |
